Bioassay records from PubChem BioAssay.
Shiga toxin inh: Shiga toxin inhibition; Vero cells, Shiga toxin protein synthesis inhibition reporter; inhibition, % at 38.7 µM; hit rate 9.2% among 290,000; AID 2315; in the data active = inhibition mostly above about 28%, no sharp cut-off; inactive = mostly below about 43%
Cycloheximide cs: counter-screen hit for Shiga toxin inhibitors, cycloheximide; max response, %; cell reporter, cycloheximide protein synthesis inhibition counterscreen; hit rate 12% among 300,000; in the data active = max response mostly above about 13%, no sharp cut-off; inactive = mostly below about 14%; also: read at 38.3 µM for the half of the compounds with a filed dose
Pf growth 96h: inhibits malaria parasite growth, 96 h. hit rate 6.9% among 320,000. P. falciparum luciferase reporter growth, 96 h. Potency, µM (titrated, usually from 28.7 µM), actives largely listed as inhibitors
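Two-generation exposure (96 h) targets delayed-death phenotype. Reporter parasites carrying integrated firefly luciferase, in red cells at 2% hematocrit and 0.05% parasitemia final, kept at 37 C, 5% CO2; luminescence loss indicates inhibition.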
Pf growth 48h: P. falciparum growth inhibition at 48 hours (one generation); AID 504832; P. falciparum luciferase growth in erythrocytes, 48 h; Potency, µM (doses to about 28.7 µM), usual class: inhibitors; hit rate 5.9% among 310,000
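Parasite viability was followed by luminescence of a genomically integrated firefly luciferase. Cultures held 0.1% parasitemia at 2% hematocrit (final), incubated under 5% CO2 at 37 C.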
Each line names hits and unclear results; the compound was inactive in the other large screens; ! = a repeat was not active. An excerpt weighted towards active compounds, which were near 21% of everything screened. Unless noted, calls follow the shape of the dose curve; as a rule, active = well fitted inhibition curve with a large enough effect; inconclusive = small, poorly fitted or top-dose-only effect, or another doubt; inactive = no such curve, though single readings can be large or run the other way.

Cc1ccc(-c2nc(-c3ccccn3)no2)cc1Cl	none (no result: Pf growth 96h)
CCCN(CC(=O)Nc1ccccc1OC)C(=O)c1cc(S(=O)(=O)NCc2ccccc2)ccc1C	Pf growth 96h inconclusive, Pf growth 48h inconclusive
Cc1ccc(C)c(C(=O)OCC(=O)N(C)c2ccccc2)c1	none
CS(=O)(=O)N(CC(=O)Nc1ccc(Br)cc1)C1CCCCC1	none
O=C(Nc1cccc(Cl)c1)c1cc(-c2ccco2)on1	Shiga toxin inh 56.0, Cycloheximide cs 31.4
O=C(NC1CCCC1)c1cc2ccccc2o1	Shiga toxin inh 56, Cycloheximide cs 40
CCCOc1ccc(NC(=O)CC2C(=O)N(CC)C(=S)N2CCCN2CCN(Cc3ccccc3)CC2)cc1 (stereo not given)	Pf growth 96h 4.1µM, Pf growth 48h inconclusive
CCOc1ncccc1C(=O)Nc1cc(S(=O)(=O)N2CCCCCC2)ccc1OC	none (no result: Shiga toxin inh, Cycloheximide cs)
O=c1[nH]c(COc2ccc(Cl)cc2Br)nc2ccccc12	Shiga toxin inh 127, Cycloheximide cs 51
COc1ccc(CC(=O)NNC(=O)CSc2ccc(C)cc2)cc1	Pf growth 96h inconclusive
CCc1ccc(Nc2nc(N3CCOCC3)nc(N3CCOCC3)n2)cc1	Pf growth 96h 9.28µM
O=S(=O)(c1ccccc1)N1CCN(c2ccccc2)CC1	none
O=C(Cc1cccc(F)c1F)NC1CCCN(Cc2ccc(Cl)cc2)C1 (stereo not given)	Pf growth 96h inconclusive, Pf growth 48h inconclusive
Cc1cccc(N2CCN(C(=O)c3ccc4c(c3)CCN4S(C)(=O)=O)CC2)c1C	Pf growth 96h inconclusive
CCC(C)(C)NC(=O)C(c1cccc(OC)c1OC)N(C(=O)CCC(=O)Nc1cc(C)on1)C(C)C (stereo not given)	Pf growth 96h inconclusive
O=C(/C=C/c1ccccc1)NCCC1=CCCCC1	Shiga toxin inh 39.5, Cycloheximide cs 38.3
O=C1C=C(Nc2cccc3cccnc23)c2ccccc2C1=O	Pf growth 48h 2.08µM
O=c1[nH]c2ccc(S(=O)(=O)NCc3ccccc3)cc2[nH]1	none
NS(=O)(=O)c1ccc(CNC(=O)c2cccnc2Cl)cc1	none
Cc1ccc(S(=O)(=O)N(C)S(=O)(=O)c2ccc(C#N)cc2)cc1	none
Cc1cc(N/N=C/c2ccccc2)nc(N2CCOCC2)n1	Cycloheximide cs 19.0
CN1C/C(=C/c2ccsc2)C(=O)/C(=C/c2ccsc2)C1	Cycloheximide cs 63.4, Pf growth 96h inconclusive
Cc1ccc(CN(Cc2cccnc2)C(=O)CN2C(=O)COc3ccccc32)o1	none
Cc1cccc(C)c1NC1=NC(C)(C)N=C(N)N1	none
Cc1cc(C)nc(N2CCC(C(=O)NCc3ccccc3F)CC2)n1	none
c1ccc(C2=NNC(=NCc3ccc4c(c3)OCO4)SC2)cc1	Shiga toxin inh 80.4, Cycloheximide cs 18.0, Pf growth 96h inconclusive
Cc1cc(N2C(=O)c3ccc(C(=O)Nc4ccc(CC(=O)O)cc4)cc3C2=O)no1	Pf growth 96h 1.9µM
Cn1c(/C(C#N)=C/c2cccc(O)c2)nc2ccccc21	Cycloheximide cs 43, Pf growth 48h inconclusive
O=C(CCNC(=O)c1ccccc1Cl)NCCc1ccc(C(F)(F)F)cc1	none
Cc1c(Cl)cccc1NC(=O)c1cc(C2CC2)on1	Shiga toxin inh 102, Cycloheximide cs 35 (no result: Pf growth 48h)
S=P(N1CC1)(N1CC1)N1CC1	none (no result: Shiga toxin inh, Cycloheximide cs)
O=C(COC(=O)c1cccs1)NCCC1=CCCCC1	Cycloheximide cs 14
COc1ccc(CC(=O)N2CCN(c3ccc(F)cc3)CC2)cc1	Pf growth 96h inconclusive
Cc1c(/C=N/NC(=O)c2sc3ccccc3c2Cl)cnn1C	none
CCOC(=O)C1CCN(c2c(N3CCCCCC3)c(=O)c2=O)CC1	Pf growth 96h 10µM
O=C(O)c1ccc2c(=O)n3cc(C(=O)c4ccccc4O)cc(Cl)c3nc2c1	Cycloheximide cs 34, Pf growth 96h inconclusive
COc1ccc(-c2nnc(SC(C)C(=O)Nc3cccc(Cl)c3)o2)cc1 (stereo not given)	Shiga toxin inh 66.4
CCC(C)(C)NC(=O)C(c1cccc(OC)c1OC)N(Cc1ccc(OC)cc1)C(=O)CCC(=O)Nc1cc(C)on1 (stereo not given)	Pf growth 48h 8.28µM
O=C(Nc1cc(N2CCCCC2)ncn1)c1ccccc1	Shiga toxin inh 54, Cycloheximide cs 29
Cc1ccc2oc(=O)n(CCCOc3ccccc3)c2c1	Shiga toxin inh 103.6, Cycloheximide cs 34.9
Cc1ccc(C)c(NC(=O)c2ccc3c(c2)N(Cc2ccc(F)cc2)C(=O)CS3=O)c1 (stereo not given)	Pf growth 48h 3.29µM
Cc1cc2c(NCCc3ccccc3)ncnc2s1	Shiga toxin inh 64.7, Cycloheximide cs 24.8
Cc1cc(C(=O)OCC(=O)Nc2ccc(F)cc2)c(C)o1	none
Cc1ccc(OCC(=O)OC(C)C(=O)NC2CCCCC2C)cc1C (stereo not given)	none (no result: Shiga toxin inh, Cycloheximide cs)
CCCCn1c(N)c(N(CCOC)C(=O)C(C)N2C(=O)c3ccccc3C2=O)c(=O)[nH]c1=O (stereo not given)	none (no result: Shiga toxin inh, Cycloheximide cs)
O=C(CC1CCCC1)Nc1ccc2c(c1)CCC2	Shiga toxin inh 51, Cycloheximide cs 29
COc1ccc(C2/C=C\CN(C(=O)c3ccc(C)cc3)CC(=O)N2Cc2ccc(F)cc2)cc1 (stereo not given)	Shiga toxin inh 163!, Cycloheximide cs 82!, Pf growth 96h inconclusive, Pf growth 48h inconclusive
COC(=O)C(=C/C=C/N1CCOCC1)C(=O)OC	none
O=C1NC(=O)/C(=C/c2ccc(N3CCOCC3)o2)N1	Pf growth 96h inconclusive, Pf growth 48h 1.5µM
COc1ccc(Cl)cc1N(CC(=O)N1CCCC1)S(C)(=O)=O	none
Cc1sc(N)nc1-c1ccc2c(c1)OCCO2	Shiga toxin inh 53, Cycloheximide cs 17, Pf growth 96h inconclusive
O=C(CSc1ccsc1[N+](=O)[O-])NCc1ccco1	Pf growth 96h inconclusive, Pf growth 48h 11.7µM
CCOC(=O)C1=C(Nc2ccc(C)cc2)CC(C)(O)C(C(=O)OCC)C1c1ccccc1 (stereo not given)	Pf growth 96h 13µM, Pf growth 48h 12µM
O=C(N=C1SC2CS(=O)(=O)CC2N1c1ccccc1)C1CCCCC1 (stereo not given)	none
CCOc1ccc(NC(=O)CSCc2cnn(-c3ccccc3)c2-n2cccc2)cc1	none (no result: Pf growth 96h)
Cc1ccc(S(=O)(=O)Cc2ccc(C(=O)N3CCN(c4cccc(C)c4C)CC3)o2)cc1	Pf growth 96h 3.7µM
[N-]=[N+]=NCC/C=C\C1NS(=O)(=O)OCC1O (stereo not given)	none
O=C(O)CNc1nc(-c2ccccc2)nc2c1oc1ccccc12	none
Cc1ccc(/C(N)=N/OC(=O)COc2ccccc2Cl)cc1	Cycloheximide cs 39
NC(=O)C1(N2CCCCC2)CCN(C(=O)c2ccc(C#CC3(O)CCCCC3)cc2)CC1	Pf growth 96h inconclusive (no result: Pf growth 48h)
COc1cc(CC(=O)N(C)CC(=O)Nc2cc(C)ccc2C)cc(OC)c1OC	none
CN(CCc1ccccn1)C(=O)Nc1ccc(Cl)cc1	Cycloheximide cs 31.8
O=C(NC(=S)NNC(=O)c1ccccc1O)c1ccc(F)cc1	none (no result: Shiga toxin inh)
